# Measurements reported in PubChem BioAssay (NCATS).
# Results filed as inconclusive are left out. The source made the active and inactive calls. Calls come from the whole dose curve; as a rule, active = well fitted curve in the direction sought with a large enough effect; inconclusive = small, poorly fitted or top-dose-only effect, or another doubt; inactive = no such curve, though single readings can be large; an effect the other way counts as inactive or inconclusive.
# What was measured:
# [1] = Quantitative High-Throughput drug screen in 47 multiple myeloma cell lines against the NCATS MIPE library collection: KMS12BM_JCRB cell viability assay (AID 1918971); note: nearly all actives have a fitted effect of over 35% in size
# Procedure, shortened: (§1)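 Relative luminescence from CellTiter-Glo served as the viability signal, referenced to DMSO-treated (100%) and cell-free medium (0%) controls. Treatment lasted 48 hours at 37C with 500 cells per well.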
# [2] = Quantitative High-Throughput drug screen in 47 multiple myeloma cell lines against the NCATS MIPE library collection: KMS12PE_JCRB cell viability assay (AID 1918972); note: nearly all actives have a fitted effect of over 30% in size
# Procedure, shortened: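 Steps: seed 500 cells per well; pin-transfer MIPE 4.0 library; incubate 48 h at 37C, 5% CO2, humidified; add CellTiter-Glo, 5 min room temperature; read luminescence.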
# [3] = Quantitative High-Throughput drug screen in 47 multiple myeloma cell lines against the NCATS MIPE library collection: KMS20_JCRB cell viability assay (AID 1918973); note: nearly all actives have a fitted effect of over 45% in size
# Procedure, shortened: (§2)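 CellTiter-Glo ATP luminescence gave viability after 48 h compound treatment at 37C of 500 multiple myeloma cells per well. Normalisation used DMSO-only wells as 100% and media-only wells as 0% viability; primary qHTS of approved and investigational drugs.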
# [4] = Quantitative High-Throughput drug screen in 47 multiple myeloma cell lines against the NCATS MIPE library collection: KMS26_JCRB cell viability assay (AID 1918975); note: nearly all actives have a fitted effect of over 45% in size
# Procedure, shortened: as §1
# [5] = Quantitative High-Throughput drug screen in 47 multiple myeloma cell lines against the NCATS MIPE library collection: OCIMY1_PLB cell viability assay (AID 1918979); note: nearly all actives have a fitted effect of over 35% in size
# Procedure, shortened: (§3)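 Inhibition of viability over 48 h was scored by ATP content (CellTiter-Glo) in 500-cell wells. Zero and full viability were defined by media-only and DMSO-only wells.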
# [6] = Quantitative High-Throughput drug screen in 47 multiple myeloma cell lines against the NCATS MIPE library collection: MMM1_PLB cell viability assay (AID 1918976); note: nearly all actives have a fitted effect of over 35% in size
# Procedure, shortened: as §3
# [7] = Quantitative High-Throughput drug screen in 47 multiple myeloma cell lines against the NCATS MIPE library collection: MOLP8_DSMZ cell viability assay (AID 1918977); note: nearly all actives have a fitted effect of over 45% in size
# Procedure, shortened: as §3
# [8] = Quantitative High-Throughput drug screen in 47 multiple myeloma cell lines against the NCATS MIPE library collection: NCIH929_DSMZ cell viability assay (AID 1918978); note: nearly all actives have a fitted effect of over 35% in size
# Procedure, shortened: as §3
# [9] = Quantitative High-Throughput drug screen in 47 multiple myeloma cell lines against the NCATS MIPE library collection: MM1S_ATCC cell viability assay (AID 1918980); note: nearly all actives have a fitted effect of over 45% in size
# Procedure, shortened: as §3
# [10] = Quantitative High-Throughput drug screen in 47 multiple myeloma cell lines against the NCATS MIPE library collection: KMS21BM_JCRB cell viability assay (AID 1918974); settings: ATP luminescence, 48 h; viability: at 45.8 µM (top of the series) unless noted
# Procedure, shortened: as §2
# Potency is the fitted concentration of half-maximal effect.
Structure (SMILES),Potency [1],Potency [2],Potency [3],Potency [4],Potency [5],Potency [6],Potency [7],Potency [8],Potency [9],Potency [10]
COc1cc(O)c2c(c1)C(=O)c1cc(C)cc(O)c1C2=O,inactive,inactive,inactive,inactive,inactive,–,–,–,–,–
CC=CC(=O)N(CC)c1ccccc1C,inactive,inactive,inactive,–,inactive,3.72 µM (active),0.0418 µM (active),inactive,6.62 µM (active),–
O=C(CCc1ccc(O)cc1)c1c(O)cc(O)cc1O[C@@H]1O[C@H](CO)[C@H](O)[C@H](O)[C@H]1O,inactive,inactive,inactive,inactive,inactive,–,–,inactive,–,–
COc1cc2nc(-c3ccc(N4CCN(C)CC4)cc3)nc(NCCN3CCOCC3)c2cc1OC,0.166 µM (active),0.209 µM (active),0.105 µM (active),0.0372 µM (active),0.148 µM (active),0.0743 µM (active),–,–,0.0187 µM (active),–
CO[C@H]1C=CC=C(C)C(=O)NC2=CC(=O)C(NCCN(C)C)=C(C[C@@H](C)C[C@H](OC)[C@@H](O)[C@@H](C)C=C(C)[C@@H]1OC(N)=O)C2=O,0.0469 µM (active),0.0662 µM (active),0.001 µM (active),0.0332 µM (active),0.132 µM (active),1.66 µM (active),–,0.059 µM (active),0.105 µM (active),–
C=C1C(=O)[C@@]23C(CC[C@@H]1[C@H]2O)[C@@]12CO[C@]3(O)[C@@H](O)[C@@H]1C(C)(C)CC[C@@H]2O (stereo partly drawn),9.35 µM (active),2.09 µM (active),2.35 µM (active),2.64 µM (active),–,13.2 µM (active),–,1.32 µM (active),1.87 µM (active),–
COc1ccc(-c2nc(N3CCOCC3)c3sc(CN(C)c4ncc(C(=O)NO)cn4)cc3n2)cn1,inactive,0.001 µM (active),inactive,0.0264 µM (active),0.0059 µM (active),–,inactive,–,inactive,–
CC(C)=CC[C@@H](O)C1=CC(=O)c2c(O)ccc(O)c2C1=O,0.935 µM (active),18.7 µM (active),14.8 µM (active),0.418 µM (active),1.18 µM (active),1.05 µM (active),0.418 µM (active),0.264 µM (active),0.662 µM (active),–
O=C(Nc1ccccc1-c1cn2c(CN3CCNCC3)csc2n1)c1cnc2ccccc2n1,10.5 µM (active),inactive,2.96 µM (active),9.35 µM (active),16.6 µM (active),10.5 µM (active),–,7.43 µM (active),23.5 µM (active),–
C[C@H]1[C@H](NC(=O)C(=NOC(C)(C)C(=O)O)c2csc(N)n2)C(=O)N1S(=O)(=O)O,1.48 µM (active),inactive,16.6 µM (active),inactive,–,–,inactive,–,14.8 µM (active),–
O=C1c2ccccc2-[n+]2ccc3c([nH]c4ccccc43)c21,2.09 µM (active),5.26 µM (active),1.05 µM (active),2.35 µM (active),3.72 µM (active),1.32 µM (active),1.48 µM (active),3.32 µM (active),2.64 µM (active),–
CO[C@H]1C(=O)[C@]2(C)[C@@H](OC)C[C@H]3OC[C@@]3(OC(C)=O)[C@H]2[C@H](OC(=O)c2ccccc2)[C@]2(O)C[C@H](OC(=O)[C@H](O)[C@@H](NC(=O)OC(C)(C)C)c3ccccc3)C(C)=C1C2(C)C,inactive,inactive,inactive,–,–,–,–,–,–,–
CN(C)C1CCN(C(=O)c2ccc(NC(=O)Nc3nc(N4CCOCC4)nc(N4CCOCC4)n3)cc2)CC1,0.0083 µM (active),0.105 µM (active),0.105 µM (active),0.0209 µM (active),5.9 µM (active),0.0235 µM (active),–,–,0.0332 µM (active),–
CN(C)CCC=C1c2ccccc2COc2ccc(CC(=O)O)cc21,inactive,inactive,inactive,–,–,–,–,–,–,–
Nc1ncnc2c1ncn2[C@@H]1O[C@H](CO)C[C@@H]1O,20.9 µM (active),inactive,inactive,inactive,inactive,1.32 µM (active),–,inactive,–,–
Nc1ncnc2c1nc(Cl)n2[C@@H]1O[C@H](CO)[C@@H](O)[C@@H]1O,23.5 µM (active),14.8 µM (active),4.69 µM (active),20.9 µM (active),–,18.7 µM (active),–,–,4.18 µM (active),–
O=C(NCc1ccccc1)c1csc(Nc2ccncn2)n1,14.8 µM (active),8.33 µM (active),14.8 µM (active),–,20.9 µM (active),14.8 µM (active),–,–,16.6 µM (active),–
CC(=Cc1ccccc1)C=C1SC(=S)N(CC(=O)O)C1=O,inactive,inactive,inactive,inactive,inactive,–,–,–,inactive,–
COc1cc2ncnc(Nc3ccc(F)c(Cl)c3)c2cc1OCCCN1CCOCC1,34 µM (active),3.03 µM (active),3.4 µM (active),38.2 µM (active),48.1 µM (active),54 µM (active),–,4.29 µM (active),3.03 µM (active),–
CN(C[C@@H]1COCCO1)S(=O)(=O)Nc1ccc2ccc3ncc(-c4cnn(C)c4)cc3c(=O)c2c1,16.6 µM (active),0.743 µM (active),1.18 µM (active),–,–,–,–,7.43 µM (active),16.6 µM (active),5.26 µM (active)

Structure (SMILES),Potency [1],Potency [2],Potency [3],Potency [4],Potency [5],Potency [6],Potency [7],Potency [8],Potency [9],Potency [10]
CC[C@]1(O)C[C@@H]2CN(CCc3c([nH]c4ccccc34)[C@@](C(=O)OC)(c3cc4c(cc3OC)N(C=O)[C@@H]3C45CCN4CC=C[C@](CC)([C@H]45)[C@@H](OC(C)=O)[C@]3(O)C(=O)OC)C2)C1 (stereo partly drawn),18.7 µM (active),inactive,–,23.5 µM (active),26.4 µM (active),10.5 µM (active),–,–,18.7 µM (active),–
O=C(OCC#CCSc1nnc(-c2cccc3ccccc23)o1)c1cc2ccccc2s1,16.6 µM (active),inactive,–,inactive,inactive,–,–,inactive,inactive,–
COc1cc2c(cc1OC)CN(CCc1ccc(NC(=O)c3cc(OC)c(OC)cc3NC(=O)c3cnc4ccccc4c3)cc1)CC2,10.5 µM (active),inactive,–,–,inactive,2.35 µM (active),–,8.33 µM (active),2.64 µM (active),–
C[C@]12CCC3c4ccc(O)cc4CCC3C1CCC2=O (stereo partly drawn),20.9 µM (active),inactive,–,3.32 µM (active),inactive,–,20.9 µM (active),–,–,–
Nc1ncnc2c1ncn2[C@@H]1O[C@@H](CO)[C@H](O)[C@H]1O,inactive,inactive,–,inactive,inactive,–,inactive,inactive,inactive,–
Cc1c(O)cccc1C(=O)N[C@@H](CSc1ccccc1)[C@H](O)CN1C[C@H]2CCCC[C@@H]2C[C@@H]1C(=O)NC(C)(C)C,20.9 µM (active),10.5 µM (active),–,29.6 µM (active),20.9 µM (active),20.9 µM (active),–,23.5 µM (active),20.9 µM (active),–
C[C@]12CC[C@@H]3c4ccc(O)cc4C[C@@H](CCCCCCCCCS(=O)CCCC(F)(F)C(F)(F)F)[C@H]3[C@H]1CC[C@H]2O (stereo partly drawn),16.6 µM (active),7.43 µM (active),–,inactive,inactive,18.7 µM (active),–,0.0187 µM (active),2.96 µM (active),–
C[C@H](NC(=O)c1sccc1OCc1ccc(Cl)cc1)c1ccccc1,18.7 µM (active),inactive,–,–,16.6 µM (active),16.6 µM (active),–,–,18.7 µM (active),–
Cc1c(NC(=O)c2ccc(C(C)(C)C)cc2)cccc1-c1cn(C)c(=O)c(Nc2ccc(C(=O)N3CCOCC3)cc2)n1,23.5 µM (active),5.26 µM (active),–,16.6 µM (active),–,26.4 µM (active),inactive,–,20.9 µM (active),–
OC[C@H]1O[C@@H](Oc2cc(O)cc(C=Cc3ccc(O)cc3)c2)[C@H](O)[C@@H](O)[C@H]1O,inactive,inactive,–,inactive,–,–,–,–,–,–
N#Cc1ccc(NC(=O)Nc2ccccc2Br)c2n[nH]nc12,inactive,9.35 µM (active),inactive,–,inactive,–,–,–,26.4 µM (active),–
CC[C@H]1OC(=O)[C@H](C)[C@@H](O[C@H]2C[C@@](C)(OC)[C@@H](O)[C@H](C)O2)[C@H](C)[C@@H](O[C@@H]2O[C@H](C)C[C@H](N(C)C)[C@@H]2O)[C@](C)(O)C[C@@H](C)CN(C)[C@H](C)[C@@H](O)[C@]1(C)O,inactive,inactive,–,inactive,inactive,–,–,–,18.7 µM (active),–
COc1cc(N2CCC(N3CCN(C)CC3)CC2)ccc1Nc1ncnc(Nc2ccccc2S(=O)(=O)C(C)C)n1,23.5 µM (active),inactive,–,–,–,–,–,–,–,inactive
Cc1cnc(C(=O)O)c[n+]1[O-],inactive,inactive,–,–,inactive,3.32 µM (active),–,inactive,–,–
CS(=O)(=O)N(Cc1ccco1)CC(O)Cn1c2ccccc2c2ccccc21 (stereo not drawn),20.9 µM (active),inactive,–,–,–,20.9 µM (active),–,–,–,–
CC(C)(C)Cn1c(N)nc2ccc(-c3[nH]c(C(C)(C)C)nc3-c3ccc(F)cc3)nc21,23.5 µM (active),inactive,–,–,16.6 µM (active),20.9 µM (active),7.43 µM (active),26.4 µM (active),16.6 µM (active),–
Cc1ccc(F)c(NC(=O)Nc2ccc(-c3cccc4[nH]nc(N)c34)cc2)c1,26.4 µM (active),8.33 µM (active),–,23.5 µM (active),–,–,26.4 µM (active),–,–,–
O=c1cc(CN2CCOCC2)occ1OCCCCCSc1ccnc2cc(C(F)(F)F)ccc12,5.9 µM (active),16.6 µM (active),–,16.6 µM (active),–,16.6 µM (active),–,3.72 µM (active),–,–
O=C(NCc1ccncc1)C12C[C@H]3C[C@@H](C1)CC(c1ccc(Cl)cc1)(C3)C2,20.9 µM (active),26.4 µM (active),–,–,–,14.8 µM (active),–,inactive,13.2 µM (active),13.2 µM (active)
